Laboratory results as given in PubChem BioAssay AID662 (National Center for Advancing Translational Sciences (NCATS), 2007).
The whole screen tested about 71,000 compounds, of which about 1,800 (2.5%) were called active. Entries that show only a call come without a potency. About 26% were inconclusive and are not listed. The full list was thinned out, with actives kept by preference. Values without a mark were called inactive. Calls come from the whole dose curve; as a rule, active = well fitted activation curve with a large enough effect in the signal ratio, with a control signal flat (not every such curve was filed as active); inconclusive = small, poorly fitted or top-dose-only effect, or effect the other way, or a change in a side signal; inactive = flat fitted curve, though single readings scatter; the % refers to the signal ratio.

Experiment: Cell signaling CRE-BLA (Fsk stim)
Conditions: CHO CRE-bla reporter (cAMP response element driving beta-lactamase), forskolin EC10, beta-lactamase ratio; series mostly up to 38.2 µM
From the text: NIH Molecular Libraries Screening Centers Network [MLSCN]
NIH Chemical Genomics Center [NCGC]
Assay Provider: Marshall W. Nirenberg, U.S. National heart lung & blood institute
Memories persist for different lengths of time, from seconds or minutes to a lifetime. There are two kinds of memory: short-term memory (STM) and long-term memory (LTM). STM lasts for minutes to hours, which maybe mediated by modifications of molecules involved in synaptic functions. LTM lasts for days or longer, and may be due to the formation of new synapses or restructuring of existing synapses. LTM, but not STM, requires gene transcription and synthesis of proteins. CREB (cyclic-AMP Responsive Element Binding Protein) is one of the candidates plays an important role for enhancement of some types of LTM. CREB, a family of transcription factors, regulates the transcription of genes containing cAMP Responsive Elements (CRE). CRE is a nucleotide sequence often found in the promoter regions of genes that are binding sites for CREB.
Using a beta-lactamase reporter-gene under control of cAMP responsive element, a cell-based assay [CellSensor(TM) CRE-bla CHO developed by Invitrogen Corp.] was used to measure forskolin-induced signaling. Library compounds were measured for their ability to modulate positively or negatively the action of EC10 NKH 477, a water soluble forskolin, on reporter gene activity. Compounds were screened in a titration series in 1536-well format. Positive and negative modulators were identified based on the AC50 values derived from the screening data.
NCGC Assay Protocol Summary
2000 cells/5uL in Opti-MEM medium containing 0.5% dialyzed FBS, 0.1 mM NEAA, 1 mM sodium pyruvate and 10 mM HEPES was dispensed into 1536-well plates and cells were cultured at 37 degrees Celsius overnight. […] And then the plates were incubated at 37 degrees Celsius for 3 hours. 1 uL of CCF4-dye mixture was added to each well. After incubated at room temperature for 2 hours the plates were measured on an EnVision plate reader at Excitation 405nm, Emission1=460nm and Emission 2=530nm. The %Activity was determined from the ratio of 460nm/530nm.
Keywords: NIH Roadmap, MLSCN, MLSMR, qHTS, NCGC, CRE, beta-lactamase reporter-gene assay.
Potency is the fitted concentration of half-maximal effect.

Compound	Potency	activity change, negative = inhibition
COc1cc(Cl)c(C)cc1NC(=O)CSc1nnc(-c2cccnc2)n1Cc1ccco1	inactive	–
CCOc1cccc(NC(=O)CC#N)c1	inactive	–
C=CCOC(=O)COCCC(C)C	inactive	–
C=CCc1cccc2cc(C(=O)OCC)c(=O)oc12	inactive	–
CC(=O)N1CCN(c2cccc(C)c2C)CC1	–	1.32% [at 7.6 µM]
COC(=O)[C@H]1C[C@@H]1[C@H](NC(=O)Oc1ccc(F)cc1)c1ccccc1	inactive	–
COC(=O)[C@@]1(Cc2ccc(F)cc2)[C@H]2c3cc(C(=O)N4CCCC4)n(Cc4ccc(OC(F)(F)F)cc4)c3C[C@H]2CN1C(=O)c1ccccc1	inactive	–
CCCOC(=O)Nc1ccccc1C(N)=O	inactive	–
CCNc1ncc2ncc(=O)n(CCc3ccccc3)c2n1	inactive	–
Cc1cc(C)c2c(n1)nn1c(-n3ccnc3)cc(C)nc21	6.31 µM (active)	–
COc1ccc(CNc2ncnc3ccc(-c4cccnc4)cc23)c(OC)c1	1 µM (active)	–
Cc1ccccc1NC(=O)CNc1ccccc1N1CCCCC1	inactive	–
CCNc1nc(NCC)nc(N(C)n2cnnc2)n1	inactive	–
COc1ccc(C2C(C#N)=C(N)Oc3n[nH]c(C)c32)cc1CN1CCN(c2ccc(F)cc2)CC1 (stereo not drawn)	inactive	–
COc1ccc(CNc2ncncc2-c2ccccc2C)c(OC)c1	inactive	–
CCCCCCOC(=O)NCC(O)c1ccccc1 (stereo not drawn)	inactive	–
CC(=O)Nc1ccc(S(=O)(=O)Nc2ccc(N3CCOCC3)c(F)c2)cc1	inactive	–
Cc1c2c(nc3ccccc13)-c1cccc(=O)n1C2	1.58 µM (active)	–
COC(=O)[C@@]1(Cc2ccc(OC)cc2)[C@H]2c3cc(C(=O)N4CCCC4)n(Cc4ccc(C(F)(F)F)nc4)c3C[C@H]2CN1C(=O)c1ccccc1	inactive	–
COC(=O)[C@@]1(Cc2ccc(OC)cc2)[C@H]2c3cc(C(=O)N4CCCC4)n(Cc4ccc(OC(F)(F)F)cc4)c3C[C@H]2CN1C(=O)c1ccccc1	inactive	–
COc1ccc(OCc2ccc(-c3nc4ccccc4c(=O)n3N)o2)cc1	inactive	–
Cn1c(=O)[nH]c(=O)c2c1nc(N1CCCCCC1)n2CC(=O)c1ccccc1	inactive	–
COCc1cc(C)nc(Nc2cc(C)ccc2C)c1C#N	inactive	–
COc1cccc(-n2c(SCC(=O)NC3CCCCC3)nc3n[nH]c(C)c3c2=N)c1	5.01 µM (active)	–
c1ccc(Oc2ccccc2)cc1	inactive	–

Compound	Potency	activity change, negative = inhibition
CCOC(=O)c1sc(NC(=O)CCN2CCOCC2)c(C(=O)OCC)c1C	inactive	–
NS(=O)(=O)c1ccc(NS(=O)(=O)/C=C/c2ccccc2)cc1	inactive	–
COc1ccc(C(=O)NCc2cn3ccccc3n2)cc1	inactive	–
Cc1cc(C)c2nc(N3CCCC3)c(C#N)cc2c1	10 µM (active)	–
Cc1ccc(Br)cc1	inactive	–
COC(=O)C1=C(C)N(C)C(C)=C(C(=O)OC)C1c1cccc(Br)c1	inactive	–
C=CCn1c(C(C)NC(=O)CC)nc2ccccc21 (stereo not drawn)	inactive	–
COc1ccc(OC)c(NC(=O)CSc2nc(N)c(-c3ccccc3)c(=O)[nH]2)c1	12.6 µM (active)	–
Nc1nc(SCCOc2ccccc2)n[nH]1	inactive	–
O=C(Cl)c1ccc([N+](=O)[O-])cc1	inactive	–
O=C(Nc1ccccc1N1CCN(c2ccccc2)CC1)c1cccc(F)c1	inactive	–
COc1ccc(OC)c2[nH]c(=O)c(CCNC(=O)C(C)(C)C)cc12	inactive	–
Cc1ccccc1C(=O)O	inactive	–
Nc1nnc(C2CCCC2)s1	inactive	–
CCCOc1ccc(C2c3c(oc4cc(C)c(C)cc4c3=O)C(=O)N2CCCN2CCOCC2)cc1 (stereo not drawn)	inactive	–
O=C1CC(N2CCN(C(c3ccccc3)c3ccccc3)CC2)C(=O)N1 (stereo not drawn)	inactive	–
C[N+](C)(CCCCCC[N+](C)(C)CCCN1C(=O)c2cccc3cccc(c23)C1=O)CCCN1C(=O)c2cccc3cccc(c23)C1=O	inactive	–
COc1c(C)cccc1C(=O)Nc1cc(Cl)ccc1N1CCOCC1	inactive	–
C#CCNc1nc(C(C)C)nc2c1nnn2Cc1ccccc1F	10 µM (active)	–
COCCn1c(=O)c(-c2cccs2)nc2cncnc21	12.6 µM (active)	–
CCc1nnc(NC(=O)c2cccs2)s1	inactive	–
CCOc1ncccc1C(=O)OCc1cn2cc(Cl)ccc2n1	10 µM (active)	–
C[C@@H]1O[C@@H](O[C@@H]2[C@@H](O)[C@H](OCCc3ccc(O)c(O)c3)O[C@H](CO[C@@H]3O[C@H](CO)[C@@H](O)[C@H](O)[C@H]3O)[C@H]2OC(=O)/C=C/c2ccc(O)c(O)c2)[C@H](O)[C@H](O)[C@H]1O	inactive	–
CCCC[C@@H]1C[C@H]1C(NC(=O)c1ccco1)c1ccc(C(=O)OC)cc1 (stereo partly drawn)	inactive	–
CC(=O)Nc1cccc(Oc2cc(C#N)c(C#N)cc2N2CCOCC2)c1	5.01 µM (active)	–

Compound	Potency	activity change, negative = inhibition
COc1ccc(Oc2ncc3nc(C)c(=O)n(-c4ccccc4)c3n2)cc1	inactive	–
COc1ccc(-n2nnc3c(=O)n(CC(=O)OCc4ccccc4)cnc32)cc1	inactive	–
COc1ccccc1CNC(=O)CCn1c(=O)sc2ccccc21	inactive	–
O=C(NCc1ccccc1)[C@H]1C[C@@H]1[C@H](NP(=O)(c1ccccc1)c1ccccc1)c1ccccc1	inactive	–
CCc1c(O)nc(SCC(=O)N2CCCCC2)n(-c2ccccc2C)c1=O	inactive	–
CCOC(=O)c1c(NC(=O)c2cccs2)sc(C)c1C	2.51 µM (active)	–
CCC[C@@H]1C[C@@]1(CCC)C(NC(=O)c1ccc(-c2ccccc2)cc1)c1cccc(Cl)c1 (stereo partly drawn)	inactive	–
COc1ccc(-c2noc(-c3cccc(OC)c3OC)n2)cc1OC	2.51 µM (active)	–
O=C(Nc1ncccn1)c1cccs1	inactive	–
Fc1ccc(-c2ccc(-c3nn4c(-c5ccco5)nnc4s3)o2)cc1	inactive	–
O=C(OCCO)c1cc(Cl)c(C(=O)OCCO)cc1Cl	inactive	–
CSc1nnc(-c2ccncc2)n1CCCN1CCCC1=O	inactive	–
Cc1nc(N2CCCC2C(=O)O)c2oc3ccccc3c2n1 (stereo not drawn)	inactive	–
CCOc1cccc(=O)c2c(C)n(CC3CCCO3)c(C)c12 (stereo not drawn)	inactive	–
COC(=O)C(C)Sc1nc2c(c(=O)n(C)c(=O)n2C)n1Cc1cccc(C)c1 (stereo not drawn)	inactive	–
C=CCn1c(SCC(=O)Nc2nc3ccccc3s2)nnc1-c1ccccc1O	inactive	–
CC1OC2C(OC1C)N(S(C)(=O)=O)CCN2S(C)(=O)=O (stereo not drawn)	inactive	–
CC(=O)Oc1cccc(N2C(=O)C3CC=C(Cl)CC3C2=O)c1 (stereo not drawn)	inactive	–
CCCc1nc(SCC(=O)Nc2ccccc2OC)c2c(=O)n(C)c(=O)n(C)c2n1	2.51 µM (active)	–
CCNc1nc(SCCOc2ccccc2)nc(N(C)C)n1	3.98 µM (active)	–
COC(=O)c1ccc(OC(=O)c2nn(C)cc2Cl)c(OC)c1	inactive	–
COC(=O)c1sc(NC(=O)c2csc3c2CCCC3)nc1C	inactive	–
Cc1nc2cnc(N3CCN(C)CC3)nc2n(C[C@H]2CCCO2)c1=O	inactive	–
